Laboratory results taken from PubChem BioAssay (NCI).
About 79,000 compounds went through this panel and 15% of them were active in at least one assay; those are over-represented in the sample as a whole. No stated cut-off is given here; in the data, active means growth inhibition above about 70%; inactive means the rest.

Assays:
[1] = NCI Yeast Anticancer Drug Screen. Data for the rad50 strain (AID 155);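 further: 0% = growth of vehicle-only cultures of the same strain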; conditions: S. cerevisiae rad50 strain growth inhibition; at 50.0 µM; active compounds read high
How it was run: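 Readout: growth inhibition relative to vehicle-treated cultures. Compound exposure was carried out in a genetically defined yeast strain deficient in DNA damage repair.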

[2] = NCI Yeast Anticancer Drug Screen. Data for the mec2-1 strain (AID 157); conditions: S. cerevisiae mec2-1 strain, at 50.0 µM, active compounds read high
How it was run: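 Readout is yeast growth inhibition, normalised to vehicle-treated controls, in the mec2-1 strain exposed to compound.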

[3] = NCI Yeast Anticancer Drug Screen. Data for the sgs1 mgt1 strain (AID 161);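 further: 0% = growth of cultures given vehicle only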; conditions: S. cerevisiae sgs1 mgt1 strain, at 50.0 µM, active compounds read high
How it was run: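 Percent growth inhibition was derived by comparing compound-exposed mutant yeast with vehicle-exposed cultures. The strain carries alterations in DNA damage repair.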

[4] = NCI Yeast Anticancer Drug Screen. Data for the cln2 rad14 strain (AID 165);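 further: 0% = growth equal to vehicle treated cultures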; conditions: S. cerevisiae cln2 rad14 strain, at 50.0 µM, active compounds read high
How it was run: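 Relative to vehicle controls, growth inhibition of compound-treated cln2 rad14 yeast was recorded.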

[5] = NCI Yeast Anticancer Drug Screen. Data for the bub3 strain (AID 167); conditions: S. cerevisiae bub3 mutant strain, at 50.0 µM, active compounds read high
How it was run: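 Readout: yeast growth inhibition, expressed relative to vehicle-only wells. The test organism is a mutant strain from a panel with lesions in DNA repair or checkpoint genes.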

[6] = NCI Yeast Anticancer Drug Screen. Data for the mlh1 rad18 strain (AID 175); conditions: S. cerevisiae mlh1 rad18 strain growth inhibition; at 50.0 µM; active compounds read high
How it was run: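 Test agents were incubated with a yeast strain of defined genotype (DNA damage repair defect). Inhibition of growth was derived by comparison with vehicle-exposed cultures.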

Measured: growth inhibition

Cc1cc(-n2nnc3ccccc3c2=O)on1
inactive: [1] -21.2% | [2] -30.7% | [3] -17.1% | [4] -9.5% | [5] -26% | [6] 2.5%

O/N=C/C(=Nc1ccc2ccccc2c1)NO
inactive: [1] 41% | [2] 3.25% | [3] -4.5% | [4] -18.2% | [5] -8.45% | [6] 23.5%

CC(C)(CCN)[N+](=O)[O-]
inactive: [1] -5.15% | [2] 9.15% | [3] 17.9% | [4] -88.3% | [5] 5.55% | [6] -2.5%

C/C(O)=C(\C=NC(=S)c1ccncc1)C(=O)Nc1ccccc1C
inactive: [1] -26.4% | [2] -37.6% | [3] -4.8% | [4] 13.3% | [5] -4.5% | [6] -26.9%

Cc1nn(C(=O)c2ccc(Cl)cc2)c2c1C(c1ccccc1O)SC(N)=N2 (stereo unspecified)
inactive: [1] -29.9% | [2] -47.1% | [3] -30.1% | [4] -1.45% | [5] -11.5% | [6] -25.1%

NNC(=O)CCC(=O)NC1C2CC3CC(C2)CC1C3 (stereo unspecified)
inactive: [1] -23.6% | [2] -15.4% | [3] -18.6% | [4] -0.85% | [5] -10.7% | [6] 25.2%

Nc1ncnc2c1[nH]c(=O)n2-c1ccccc1
inactive: [1] -46.6% | [2] -30.5% | [3] -16.6% | [4] -1.3% | [5] -17.1% | [6] -6.9%

O=C(Nc1nccs1)c1cc(C2=CC=CC([N+](=O)[O-])C=C2)nc(=S)[nH]1 (stereo unspecified)
inactive: [1] -12.9% | [2] -18.5% | [3] -23.8% | [4] -8.45% | [5] -8.65% | [6] -7.6%

Cc1ccc(S(=O)(=O)N/N=C/c2cc([N+](=O)[O-])cc(I)c2O)cc1
inactive: [1] 2.35% | [2] -3.6% | [3] -4.5% | [4] -50.4% | [5] -10.6% | [6] 4.2%

NC(=O)CN(CC(N)=O)CC(N)=O
inactive: [1] -0.7% | [2] -11.7% | [3] 1.75% | [4] -2.85% | [5] -3.65% | [6] -7.9%

Cc1nc2ccc(Cl)cc2c(=O)[nH]1
inactive: [1] -6.35% | [2] -6.45% | [3] -8.65% | [4] -57.2% | [5] -16.2% | [6] 0.9%

Nc1n[nH]c(CO)n1
inactive: [1] 7.3% | [2] 4.05% | [3] -6.6% | [4] 9.65% | [5] -14.8% | [6] -7.1%

Nc1nc2c(c(=O)[nH]1)NC(CCNc1ccc(C(=O)NC(CCC(=O)O)C(=O)O)cc1)CN2 (stereo unspecified)
inactive: [1] 14% | [2] 14.9% | [3] 25.6% | [4] 19.6% | [5] 7.65% | [6] 16.1%

COc1ccc(C)cc1NC(=O)c1c(Br)c(Br)c(Br)c(Br)c1C(=O)O
inactive: [1] 4.25% | [2] -11.1% | [3] 10.4% | [4] 12.8% | [5] 6.8% | [6] 10.8%

O=C1C(NS(=O)(=O)c2ccccc2)=C(n2cnc3ccccc32)C(=O)c2ccccc21
inactive: [1] 0.75% | [2] 4.4% | [3] 12.1% | [4] -1.95% | [5] 1.65% | [6] -58.8%

O=S1(=O)C2C=CCC1C(Cl)CC2 (stereo unspecified)
inactive: [1] -7.7% | [2] 29.9% | [3] 36% | [4] -24.4% | [5] 24.9% | [6] -5.25%

N#Cc1ccc(-n2cccc2)cc1
inactive: [1] -1.8% | [2] -1.6% | [3] 7.35% | [4] -26.8% | [5] -6.2% | [6] -4.5%

CC(=O)NN(C)C(C)=O
inactive: [1] 6% | [2] 27.3% | [3] -4.2% | [4] 12.4% | [5] 15.9% | [6] 10.5%

NNc1nnc(Cl)c2c1ncn2Cc1ccccc1
inactive: [1] -16.9% | [2] -7.45% | [3] 23.1% | [4] -21.4% | [5] 2.75% | [6] 20.6%

COC(=O)n1c(CBr)c(Br)c2ccccc21
inactive: [1] 26.3% | [2] -2.15% | [3] -3.65% | [4] -3.8% | [5] 4.9% | [6] 1.5%

Nc1nnc(-c2ccc(Br)cc2)o1
inactive: [1] 3.05% | [2] -16.9% | [3] -14.2% | [4] -5% | [5] -25.9% | [6] 5%

NC(CS)=NCCc1nc2ccccc2[nH]1
inactive: [1] 12.6% | [2] 9.95% | [3] -0.2% | [4] -2.85% | [5] 7.6% | [6] 4.3%

CC(C)COc1ccc(O)cc1
inactive: [1] 8.95% | [2] -3.55% | [3] -16.5% | [4] -43.5% | [5] -11% | [6] 3.35%

CC(C)(C)NCC(O)c1ccc(O)c(CO)n1 (stereo unspecified)
inactive: [1] 1.3% | [2] -8.05% | [3] -19.4% | [4] 9.05% | [5] -8.9% | [6] -3.3%

COc1ccc(OC)c(NC(=O)Nc2nccs2)c1
inactive: [1] 1.9% | [2] 42.9% | [3] 29.1% | [4] -5.25% | [5] 36.6% | [6] 32.5%

CCCCOC(=O)COc1ccc(OC)cc1
inactive: [1] -4.5% | [2] -22.1% | [3] -13.3% | [4] -34.6% | [5] 3.45% | [6] 6.2%

NC(=S)c1cccc(C(N)=S)n1
inactive: [1] 18.7% | [2] 19.9% | [3] 23.9% | [4] -27.9% | [5] 22.6% | [6] 26.6%

O=C(c1ccccc1)c1cc(Br)c2cccc3c2c1CC3
inactive: [1] 11.6% | [2] -7.6% | [3] -1.5% | [4] 14.3% | [5] 20.4% | [6] -3%

O=C(CC(=O)c1cccc([N+](=O)[O-])c1)C(=O)Nc1ccccc1
inactive: [1] -30.5% | [2] -28.8% | [3] 14.7% | [4] 11.1% | [5] -8.05% | [6] -5.55%

CC(=O)C1CCCCCCC1=O (stereo unspecified)
inactive: [1] 16.1% | [2] -5.35% | [3] 4.9% | [4] -15.8% | [5] -11.8% | [6] 16.1%

C=C(C)CC1(C)C(=O)CCC1O (stereo unspecified)
inactive: [1] -13.7% | [2] -15.8% | [3] 3.9% | [4] -30.8% | [5] 6.1% | [6] 6.25%

O=C(O)/C=C/c1ccccc1C(=O)O
inactive: [1] 11.3% | [2] -4.3% | [3] 4.05% | [4] -13.2% | [5] -11.4% | [6] 6.05%

CCC(=O)Oc1ccccc1C(C)C
inactive: [1] 9.8% | [2] -14.6% | [3] 1.9% | [4] 8.55% | [5] -6.25% | [6] 12.2%

CCc1cccc(CC)c1Nc1nc(-c2ccccc2-c2ccccc2)cs1
inactive: [1] -29.1% | [2] -4.4% | [3] -7.05% | [4] -99.2% | [5] -20.9% | [6] -39.9%

CCCCCC1=CC(=O)C=C(OC)C12C(=O)Oc1cc(O)c(C(=O)O)c(CCCCC)c12 (stereo unspecified)
inactive: [1] 32.4% | [2] 37% | [3] 28.2% | [4] 48.4% | [5] 18.6% | [6] 33.8%

COc1ccc(C(=O)CC(c2ccccc2)[C@H]2C(c3ccc(OC)cc3)=Nc3c(nc(SC)n(C)c3=O)NC2c2ccccc2)cc1 (stereo partly specified)
inactive: [1] 16.8% | [2] 7.55% | [3] 20.6% | [4] 12.7% | [5] -0.35% | [6] 19.2%

C[s+]1c2ccccc2c2ccccc21
inactive: [1] -65.8% | [2] -46.4% | [3] -32.9% | [4] -22.6% | [5] -13.2% | [6] -49.8%

COc1cccc([N+](=O)[O-])c1
inactive: [1] 18.3% | [2] 32.2% | [3] -14.8% | [4] -5.9% | [5] -0.9% | [6] 5.75%

Nc1nc2nc(N=Nc3ccccc3)[nH]c2c(=O)[nH]1
inactive: [1] 21.5% | [2] -1.9% | [3] 8.3% | [4] 9.25% | [5] 5.45% | [6] 8.9%

CCC(CC)C(O)(C(=O)O)C(CC)CC
inactive: [1] 14.1% | [2] 13.7% | [3] 3.95% | [4] 3.3% | [5] 8.5% | [6] 32.8%

c1ccc2c(c1)cc1ccc3cc4ccccc4c4nnc2c1c34
inactive: [1] -23.1% | [2] -7.3% | [3] -10.2% | [4] -16.8% | [5] -11.9% | [6] -14.6%
